BJeLR viability: MLPCN primary cell-based screen for lethality selective to Ras in HRASV12 cells; BJeLR (HRASV12) viability, CellTiter-Glo ATP luminescence, 48 h; inhibition, % (test concentration not listed); 0.17% of 300,000 active; AID 1554, 2009; in the data active means inhibition above about 50%; inconclusive means no clear call, values can overlap the other calls
BoNT-F LC inh: BoNT/F light chain protease inhibitors, primary screen, biochemical, flow cytometry, MLPCN library. Multiplex microsphere protease cleavage assay. AID 588497, 2011. Botulinum neurotoxin type F light chain protease (Clostridium botulinum). 0.22% of 360,000 active. inhibition, % at 10 µM; in the data active means inhibition above about 35%, passing the limit was not always enough; inconclusive means no clear call, values can overlap the other calls; further: plate controls were buffer without enzyme for full effect and enzyme alone for no effect
BoNT-A LC inh2: BoNT/A light chain protease inhibitors, primary screen, biochemical, flow cytometry, MLPCN library; inhibition, % at 10 µM; 0.17% of 360,000 active; multiplex microsphere protease substrate cleavage; Botulinum neurotoxin type A light chain protease (Clostridium botulinum A str. ATCC 3502); further: plate controls were buffer without enzyme for full effect and enzyme alone for no effect
Autofluor counter: compound fluorescence in toxin protease inhibitor counterscreen; AID 624483; compound autofluorescence counterscreen, microsphere flow cytometry; stronger effect = higher value; fluorescence intensity (concentration not given with the values); 3.1% of 360,000 active; in the data active means fluorescence intensity above about 16000; inconclusive means no clear call, values can overlap the other calls
Vc quorum ag: inducers of Vibrio cholerae quorum light production without autoinducers, primary screen, BH1578 luxS cqsA deficient, single point; V. cholerae BH1578 lux reporter, luminescence, 6 h; activation, % at 18.7 µM; 0.16% of 350,000 active; in the data active means activation mostly above about 9.7%, no sharp cut-off; inconclusive means no clear call, values can overlap the other calls; inactive means mostly below about 3.7%
Anthrax LF inh2: Bacillus anthracis LF protease inhibitors, primary screen, biochemical, multiplex microsphere, MLPCN library | Lethal factor (Bacillus anthracis), P15917 | multiplex microsphere protease cleavage assay | inhibition, % at 10 µM | 0.12% of 360,000 active | AID 588501, 2011; further: plate controls were buffer without enzyme for full effect and enzyme alone for no effect
Target sequence (P15917 whole entry, looked up): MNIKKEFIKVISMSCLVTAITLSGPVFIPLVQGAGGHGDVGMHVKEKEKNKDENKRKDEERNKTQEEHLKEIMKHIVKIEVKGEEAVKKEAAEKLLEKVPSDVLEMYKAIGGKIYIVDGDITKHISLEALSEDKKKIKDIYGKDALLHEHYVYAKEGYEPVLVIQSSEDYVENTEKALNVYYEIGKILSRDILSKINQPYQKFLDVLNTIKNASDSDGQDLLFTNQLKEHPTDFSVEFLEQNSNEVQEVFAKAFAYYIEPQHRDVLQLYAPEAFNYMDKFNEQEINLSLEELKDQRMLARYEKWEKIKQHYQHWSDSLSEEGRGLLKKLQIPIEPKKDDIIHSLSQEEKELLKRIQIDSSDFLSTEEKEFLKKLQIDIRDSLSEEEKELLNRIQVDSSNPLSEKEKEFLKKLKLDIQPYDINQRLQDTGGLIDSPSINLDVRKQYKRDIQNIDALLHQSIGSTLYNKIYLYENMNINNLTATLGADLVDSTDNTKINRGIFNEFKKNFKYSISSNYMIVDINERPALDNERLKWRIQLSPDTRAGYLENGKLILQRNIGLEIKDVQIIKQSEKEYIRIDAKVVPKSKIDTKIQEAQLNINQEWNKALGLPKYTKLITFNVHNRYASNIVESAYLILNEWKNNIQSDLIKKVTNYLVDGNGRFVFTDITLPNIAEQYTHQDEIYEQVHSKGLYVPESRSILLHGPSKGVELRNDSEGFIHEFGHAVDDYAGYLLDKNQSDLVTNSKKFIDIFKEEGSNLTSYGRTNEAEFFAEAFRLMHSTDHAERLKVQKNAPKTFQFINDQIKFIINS
* = called active by the depositor; i = inactive; u = inconclusive; x = not tested or not shown. In the library only some 3.7% were active in any assay of this set; here they are far more common. Unless noted, no stated cut-off is given here; in the data, active means inhibition above about 30%; inconclusive means no clear call, values can overlap the other calls; inactive means below that.

SMILES	BJeLR viability	BoNT-F LC inh	BoNT-A LC inh2	Autofluor counter	Vc quorum ag	Anthrax LF inh2
CCOc1ccccc1C1C2=C(COC2=O)Nc2cc3c(cc21)OCO3 (stereo not drawn)	41.2	-15.6	0.0	3645	-0.4	-6.0
CC(C)(C)OC(=O)N1CCN(C(c2ccnc3ccccc23)c2nnnn2-c2ccc3c(c2)OCCO3)CC1 (stereo not drawn)	x	-4.3	-0.3	4371	x	-1.6
Cc1cccc(-n2nnnc2SCC(=O)c2cc(C)n(Cc3ccco3)c2C)c1	0.3	-0.3	u	22516*	2.8	-0.1
COc1cc(/C=C2/SC(=S)N(CC(=O)NC(C)(C)C)C2=O)cc(OC)c1OC	9.0	27.9	31.3*	6534	-2.4	27.3
CCC(C)[C@H](NC(=O)NCC1CCCO1)C(=O)OC (stereo partly drawn)	18.0	-4.9	-4.7	24826*	i	-1.0
CCN(CC)S(=O)(=O)c1ccc2c(c1)nc(SCn1nnc3ccccc3c1=O)n2CC	4.0	-1.3	-0.8	23084*	i	0.2
COC1=C(N)C(=O)c2nc(-c3nc(C(=O)O)c(C)c(-c4ccc(OC)c(OC)c4O)c3N)ccc2C1=O	x	x	x	x	179.2*	x
O=S(=O)(Nc1ncccc1O)c1ccc(Cl)cc1	2.1	-2.9	u	23828*	i	-1.3
COc1ccc(-c2nnn(CCc3nn[nH]n3)n2)cc1OC	-10.5	1.4	0.6	21931*	i	-1.3
O=c1c2c(nc3c(-c4cccc(Br)c4)c[nH]n13)CCCC2	8.0	-5.8	-1.5	16678*	i	-3.6
O=C1/C(=C/c2cccc(Br)c2)SC(=S)N1CCC(=O)N(CCO)c1ccccc1	-10.3	-3.9	-0.5	3084	-0.1	-0.6
Cc1ccc(C(O)c2ncc(-c3cccc(C(F)(F)F)c3)[nH]2)cc1F (stereo not drawn)	x	-13.4	-0.1	2814	i	2.8
CCCOc1ccc(C(=O)N2CCCC2)cc1OC	10.6	-0.8	u	19871*	1.3	1.4
O=S(=O)(NC1c2cccc3cccc(c23)C1N1CCNCC1)c1ccccc1 (stereo not drawn)	2.5	-19.2	-1.2	7200	i	0.8
O=C(N/N=C/C=C/c1ccccc1[N+](=O)[O-])c1cccnc1	-2.1	3.2	-0.1	2559	-0.2	1.5
CCn1c(SCC(=O)N2CCCC(C)C2)nnc1-c1ccco1 (stereo not drawn)	0.7	9.5	2.0	5653	i	2.1
COc1ccc(-n2cccc2C=O)cc1OC	-3.4	-2.5	u	22117*	-7.4	-1.6
Cc1cccn2c(/C=N/OCc3cccc(F)c3)c(-c3ccc(Cl)cc3)nc12	-4.5	-2.3	-1.7	5032	i	-4.9
CC(C)(C)c1ccc(S(=O)(=O)N2CC(=O)Nc3ccccc32)cc1	-4.3	-3.0	-1.0	23729*	-2.0	0.1
Cc1cc(NC(=O)C(C)Sc2nc(-c3ccccc3)cc(=O)[nH]2)no1 (stereo not drawn)	4.5	-7.9	-1.9	3704	-0.5	-14.2
COc1cccc(NC(=O)N(Cc2ccco2)C(C)c2cccs2)c1 (stereo not drawn)	4.0	-2.6	-1.8	7701	i	-1.8
CN(C)c1ccc(CC(=O)N2CCCC(c3cc(C(=O)Nc4ccc(C(C)(C)C)cc4)no3)C2)cc1 (stereo not drawn)	x	-5.5	-0.9	4188	0.1	-9.2
O=C(NC(=S)NNC(=O)c1cccs1)c1ccco1	-0.5	-1.8	-2.7	23561*	14.3	-1.3
O=C(NCCc1ccc(F)cc1)C1CCC(=O)N(CC2CCCCC2)C1 (stereo not drawn)	x	0.6	0.0	3704	-0.8	5.6
CCN(CC)S(=O)(=O)c1csc(C(=O)OCC(=O)c2ccccc2)c1	-8.0	-1.2	-1.9	17304*	i	-4.4
SMILES	BJeLR viability	BoNT-F LC inh	BoNT-A LC inh2	Autofluor counter	Vc quorum ag	Anthrax LF inh2
CCOc1ccc(NC(=O)C2CCN(C(=O)NC3CCCCC3)CC2)cc1	-10.0	2.4	0.0	4083	-0.2	-0.1
CCC(C)NCCOCCOc1ccc(Cl)cc1Br (stereo not drawn)	3.9	35.1*	5.1	4372	i	-7.3
CCOc1ccc(CCNC(=O)CS(=O)Cc2nc(-c3ccccc3C)oc2C)cc1OCC (stereo not drawn)	-0.8	-98.1	-48.8	20576*	i	-18.0
N#Cc1ccc(C(=O)N2CCCCC2c2cc(C(=O)Nc3ccc4c(c3)OCO4)no2)cc1 (stereo not drawn)	x	-0.1	0.0	3742	i	1.8
CCCCOc1ccc(C(=O)N2CCCC2)cc1	-4.6	-0.8	u	16482*	-0.2	-0.3
CC1CC(NC(=O)C2(C)CC2(Cl)Cl)CC(C)(C)C1 (stereo not drawn)	10.0	6.3	4.9	20800*	i	-15.0
CC1(C(=O)N2CCC(CC3CC(c4cccc(Br)c4)=NO3)(C(=O)NCC3CCCCC3)CC2)CC1 (stereo not drawn)	-3.8	0.2	0.6	3744	11.1	-2.2
CCC(Sc1ncccc1C(=O)OC(C)C)C(=O)N1CCOCC1 (stereo not drawn)	-0.5	-1.5	u	22945*	i	-9.5
Cc1ccc(CN(CC(=O)NCCc2ccccc2)C(=O)CCCC(=O)Nc2cc(C)on2)cc1	9.8	0.1	-0.4	17240*	i	0.1
c1ccc(CNn2nnnc2-c2ccccc2)cc1	3.3	0.5	0.8	19323*	i	0.7
O=S1(=O)CC(N2CCC(Cc3ccccc3)CC2)CN1C1CCCCC1 (stereo not drawn)	x	-0.9	0.6	5783	x	-1.1
O=C(COC(=O)C12CC3CC(CC(C3)C1)C2)Nc1ncc(Cl)cc1Cl	16.4	6.7	u	14703	-0.2	-13.5
O=C(c1ccccc1)N1CCN(C(=O)c2ccccc2)CC1	-3.7	-4.2	-0.4	3075	4.2	-4.1
COC(=O)c1sccc1NC(=O)c1ccc(C)s1	0.2	5.3	-1.1	10271	6.7	-14.8
O=S(=O)(c1ccc(F)c(Cl)c1)N1CCN(C/C=C/c2ccccc2)CC1	x	-11.9	-0.2	9328	4.2	-7.2
CCC(C)[C@H](NC(=O)NC1CC1)C(=O)O (stereo partly drawn)	1.3	-0.1	u	23360*	-0.7	-2.2
CCN1CCN(c2ccc(NC(=O)c3ccco3)cc2)CC1	-0.7	-5.7	0.1	6242	0.7	-0.1
Cc1sc(NC(=O)C2CCCCC2C(=O)O)c(C(N)=O)c1C (stereo not drawn)	0.2	-1.0	0.9	23098*	0.1	-0.9
Cc1nc(N2CCN(Cc3ccccc3)CC2)nc2c1C(=O)CC(c1ccco1)C2 (stereo not drawn)	x	-9.6	-3.1	17519*	i	-4.7
Cc1cc(NC(=O)CS(=O)(=O)c2cn(Cc3cccc(C(F)(F)F)c3)c3ccccc23)no1	x	-2.8	-0.3	3574	-0.7	-12.1

Screens: PubChem BioAssay, several laboratories
